# Assay results as given in PubChem BioAssay (NCATS).
# Results filed as inconclusive are left out. Where a call stands in place of a potency, no number is given. Active and inactive are the calls of the source. Unless noted, calls follow the shape of the dose curve; as a rule, active = well fitted curve in the direction sought with a large enough effect; inconclusive = small, poorly fitted or top-dose-only effect, or another doubt; inactive = no such curve, though single readings can be large; an effect the other way counts as inactive or inconclusive.
# Legend:
# [1] = system: Zika virus NS2B-NS3 protease; assay: Primary screen GU AMC qHTS for Zika virus inhibitors (AID 1347154); also: nearly all actives have a fitted effect of over 70% in size
# Procedure, shortened: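 Unlinked Zika NS2B hydrophilic domain–NS3 protease complex at 25 nM in 10 mM Tris-HCl pH 8.0, 0.01% Tween 20, with an AMC peptide substrate. Fluorescence change (340/450 nm) over 15 min at room temperature, normalized to controls, fitted to 4-parameter Hill.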
# [2] = Primary qHTS for small molecule stabilizers of the endoplasmic reticulum resident proteome: Secreted ER Calcium Modulated Protein (SERCaMP) assay (AID 1508630)
# Procedure, shortened: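 GLuc-SERCaMP-expressing SH-SY5Y cells, pretreated 16 h with compound, are challenged with thapsigargin to empty ER calcium stores; after 4 h, coelenterazine is added directly to the medium and luminescence is imaged.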
# [3] = AP1 Signaling Pathway (AID 357; active = well fitted curve in either direction with a large enough effect, not every such curve was filed as active); settings: ME-180 AP-1-bla reporter, EGF-induced, beta-lactamase ratio, 5 h; at 38 µM (top of the series)
# Procedure, shortened: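 ME-180 cells with beta-lactamase reporter under AP-1 response element, stimulated with EC50 EGF; compounds tested in titration series, 5 h at 37 °C. CCF4 substrate added 2.5 h at room temperature; 460/530 nm emission ratio gave %activity and AC50.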
# [4] = target: Cytochrome P450 1A2 (Homo sapiens) (UniProt P05177); assay: p450-cyp1a2 (AID 410; calls by dose curve; also: potency is read from the fitted curve at half-maximal effect)
# Procedure, shortened: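 20nM CYP1A2 with 100uM Luciferin-ME (at Km) in 100mM KPO4; compound preincubated 10 min, NADPH regeneration added, 60 min at room temperature. Luciferin quantified by luminescence after detection reagent; normalized to 57 uM furafylline.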
# [5] = NFAT Signaling Pathway (AID 444; active = well fitted curve in either direction with a large enough effect, not every such curve was filed as active;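 also: carbachol stimulus at about its EC50 of 1 µM final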); settings: Jurkat NFAT-bla M1, carbachol, beta-lactamase ratio, 5 h; at 38 µM (top of the series)
# Procedure, shortened: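 Jurkat cells with NFAT-driven β-lactamase reporter and co-expressed M1 receptor, stimulated with carbachol (final 1 uM, ~EC50), compound titration, 5 h at 37 °C. CCF4 loaded 1 h at RT; 460/530 nm ratio gave %activity and AC50.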
# [6] = Stat Signaling Pathway (AID 446; active = well fitted curve in either direction with a large enough effect, not every such curve was filed as active;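 also: ME-180 cervical cancer cells given 40 pM IL-6 alongside compound; SIE-controlled beta-lactamase reporter measured as 460/530 nm FRET emission ratio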); settings: ME-180 SIE beta-lactamase reporter, IL-6 stimulated, 5 h; at 38 µM (top of the series)
# Procedure, shortened: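 ME-180 SIE-bla cells; overnight plating; cpd + IL-6 40 pM, 5 h, 37 C; LiveBLAzer 2.5 h RT; 460/530 nm emission ratio. Normalized to 300 pM IL-6 and 125 nM JAK inhibitor controls.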
# [7] = target: Glucocorticoid receptor (Homo sapiens) (UniProt P04150); assay: GR-GFP Redistribution (AID 450;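 active = compounds whose dose series gives a full or clear partial fitted curve of increased nuclear translocation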; also: potency is read from the fitted curve at half-maximal effect); settings: U2OS GR-GFP nuclear translocation, laser cytometry, 2 h
# [8] = target: Glucocorticoid receptor (Homo sapiens) (UniProt P04150); assay: GR-EFC Redistribution (AID 451; calls by dose curve; also: potency is read from the fitted curve at half-maximal effect); settings: CHO-K1 GR-EFC translocation, beta-gal luminescence, 2 h
# Procedure, shortened: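 CHO-K1 cells expressing nuclear EA and GR-ED fragments of b-gal; compounds titrated up to 46 uM final, 2 h at 37 C. GR nuclear translocation read as complemented b-gal luminescence after 1 h RT detection.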
# [9] = target: 3',5'-cyclic-AMP phosphodiesterase 4B (Homo sapiens) (UniProt Q07343); assay: qHTS Assay for Inhibitors of PDE-IV (AID 607; active = well fitted activation curve with a large enough effect in the main read-out, with a control signal flat, not every such curve was filed as active)
# Procedure, shortened: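 ACTOne HEK293 cells carry a modified cAMP-gated CNG channel and express endogenous PDE4; plated 1000 cells/well, compounds up to 22.9 uM final. Membrane-potential dye fluorescence (ex 535/em 590) was read; parental cells received 10 uM forskolin + 100 uM RO 20-1724.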
# [10] = target: Guanine nucleotide-binding protein G(i) subunit alpha-1 (Homo sapiens) (UniProt P63096); assay: qHTS Assay for Inhibitors of RGS12 GoLoco Motif Activity (Green Fluorophore) (AID 879);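 also: negative values mean loss of peptide binding seen as reduced polarization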
# Procedure, shortened: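 Fluorescence polarization assay: 50 nM Gαi1 with 10 nM FITC-labeled RGS12 GoLoco peptide in 10 mM Tris pH 7.5, 150 mM NaCl, 0.1 mM GDP, 0.05% NP40, 10 min at room temperature with compound.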
# [11] = target: Cytochrome P450 2C9 (Homo sapiens) (UniProt P11712); assay: qHTS Assay for Inhibitors and Substrates of Cytochrome P450 2C9 (AID 883); also: nearly all actives have a fitted effect of over 60% in size
# Procedure, shortened: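 Signal: luciferase luminescence reporting luciferin produced by CYP2C9. Conditions: 10nM enzyme, Luciferin-H 100uM at KM, 25mM KPO4, 37C, 60 min NADPH-driven reaction. Reference: 57uM sulphaphenazole as 100% inhibition.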
# [12] = target: Cytochrome P450 3A4 (Homo sapiens) (UniProt P08684); assay: qHTS Assay for Activators of Cytochrome P450 3A4 (AID 885); also: nearly all actives have a fitted effect of over 65% in size
# Procedure, shortened: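 20nM CYP3A4 + 25uM Luciferin-PPXE (=KM), 200mM KPO4; cpd 10 min RT; NADPH regen, 60 min RT; stop w/ detection buffer, 20 min; luminescence. Normalized to 57 uM ketoconazole.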
# [13] = Confirmation and Secondary Assay for Modulators of Hemoglobin Beta Chain Splicing at IVS2 654 locus (AID 910);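 also: HeLa cells stably carrying EGFP split by mutant beta-globin IVS2-654 intron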
# Procedure, shortened: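 HeLa cells stably expressing EGFP interrupted by β-globin IVS2-654 intron, seeded overnight in Opti-MEM/2% FCS, then treated 2 days at 37 °C. Restored splicing read as total peak GFP intensity per well by laser scanning cytometry (488 nm excitation, 500–520 nm emission); 500 nM antisense PNA as control.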
# [14] = Confirmation and Secondary Assay for Modulators of Hemoglobin Beta Chain Splicing at IVS2 705 locus (AID 930);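 also: HeLa cells stably expressing the EGFP-705 splicing reporter; GFP fluorescence per well restored by corrected splicing of the IVS2-705 intron in EGFP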
# Procedure, shortened: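 Per-well GFP, captured at 1 x 8 µm resolution with 488 nm excitation, served as the read-out for HeLa EGFP-705 cells incubated 2 days with test compound versus DMSO.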
# [15] = target: Pyruvate kinase (Leishmania mexicana) (UniProt Q27686); assay: qHTS Validation Assay for Inhibitors of Leishmania Mexicana Pyruvate Kinase (AID 945)
# Procedure, shortened: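 An endpoint luciferase assay: 0.2 nM LmPYK E451W turns over 0.5 mM PEP with 0.1 mM ADP for 1 h at room temperature, pH 7.2, before PKLight addition. Values are normalized to DMSO-only wells.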
# [16] = target: Pyruvate kinase PKM (Homo sapiens) (UniProt P14618); assay: qHTS Assay for Activators of Human Muscle Pyruvate Kinase (AID 954; active = well fitted curve in the direction sought with a large enough effect, not every such curve was filed as active)
# Procedure, shortened: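 Luminescence from a luciferase ATP-detection/stop reagent reported PKM2 activity. Reactions contained 0.1 nM purified human enzyme, 0.5 mM PEP, 0.1 mM ADP and 7 mM MgCl2 at pH 7.2, run 1 h at RT.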
# [17] = target: Alpha-galactosidase A (Homo sapiens) (UniProt P06280); assay: Counterscreen for Glucocerebrosidase Inhibitors: qHTS Assay for Human alpha-Galactosidase at pH 4.5 (AID 992)
# Procedure, shortened: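 Enzyme at 2 nM final was combined with compound (0.7 nM to 77 uM) and 80 uM 4-methylumbelliferyl alpha-D-galactopyranoside in 50 mM citric acid, 0.005% Tween-20, pH 4.5. After 20 min at room temperature, fluorescence was read (Ex 365/Em 440 nm); AC50 came from Hill fits.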
# [18] = target: alpha-glucosidase (Oryza sativa, rice) (UniProt Q653V4); assay: Counterscreen for Glucocerebrosidase Inhibitors: qHTS Assay for Rice alpha-Glucosidase at pH 5.0 (AID 997)
# Procedure, shortened: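 Rice alpha-glucosidase (4 nM final) with 400 uM 4-methylumbelliferyl-alpha-D-glucopyranoside in citrate buffer pH 5.0, 20 min at room temperature, stopped at pH 10; fluorescence 365/440 nm, compounds 0.7 nM–77 uM, AC50 from Hill fits.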
# [19] = qHTS Assay for Lipid Storage Modulators (AID 1519; calls by dose curve); settings: Drosophila S3 cells, BODIPY lipid droplet/cell ratio, laser cytometry, cells loaded with oleic acid
# Procedure, shortened: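 Cells seeded at 5,000 per well were treated with compounds over a concentration series and loaded with oleic acid (400 uM, as added). Lipid droplet fluorescence (488 nm excitation, 500-530 nm channel) was read by laser-scanning cytometry and normalized to 20 uM Triacsin C.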
# [20] = target: DNA dC->dU-editing enzyme APOBEC-3G (Homo sapiens) (UniProt Q9HC16); assay: qHTS for inhibitors of Vif-A3G interactions: Validation (AID 588379)
# Procedure, shortened: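 HeLa cells stably expressing Vif and A3G-eYFP, 700 cells/well, incubated overnight at 37 deg C, then exposed to compound overnight at 37 deg C. Inhibition of Vif-mediated degradation read as increased yellow fluorescence (Ex 488/Em 500-530) by laser-scanning cytometry.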
# [21] = Counterscreen qHTS for small molecule stabilizers of the endoplasmic reticulum resident proteome: GLuc-NoTag assay (AID 1508627);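 also: SH-SY5Y cells given compound then 100 nM thapsigargin to empty ER calcium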
# Procedure, shortened: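 SH-SY5Y cells stably expressing constitutively secreted GLuc without SERCaMP tag, exposed to compound for 19 hr, then to 100 nM thapsigargin for 4 hr at 37C. Medium luciferase was read by coelenterazine luminescence without lysis.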
# [22] = Confirmatory qHTS for small molecule stabilizers of the endoplasmic reticulum resident proteome: Secreted ER Calcium Modulated Protein (SERCaMP) assay (AID 1508628); also: nearly all actives have a fitted effect of over 40% in size
# Procedure, shortened: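 SH-SY5Y cells stably expressing GLuc-SERCaMP, treated 16 h with compound (primary 1.53, 7.67, 38.3 uM; confirmation 11 concentrations, up to 76.6 uM), then 100 nM thapsigargin for 4 h. Secreted Gaussia luciferase in medium read by coelenterazine luminescence.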
# [23] = target: Mitogen-activated protein kinase 10 (Mus musculus) (UniProt Q61831); assay: JNK3 AlphaScreen Assay (AID 530; active = well fitted curve in either direction with a large enough effect, not every such curve was filed as active;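 also: kinase came from lysate of stimulated human HepG2 cells; signal reports phosphorylation of biotinylated GST-cJun 1-79 at Ser73 with 10 µM ATP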)
# Procedure, shortened: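 Pre-activated (IL-1β/TNFα) JNK3 in HepG2 lysates phosphorylates biotin-GST-cJun(1-79), 10 uM ATP; anti-phospho-cJun(Ser73) AlphaScreen read at room temperature, pH 7.6 Tris buffer. Compounds pre-incubated 15 min as titrations.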
# [24] = target: Cytochrome P450 2C19 (Homo sapiens) (UniProt P33261); assay: qHTS Assay for Inhibitors and Substrates of Cytochrome P450 2C19 (AID 899); also: nearly all actives have a fitted effect of over 60% in size
# Procedure, shortened: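 Signal comes from luciferase acting on luciferin released by CYP2C19-mediated hydroxylation of Luciferin-H EGE, 10uM (KM). Assay mix: 5nM enzyme, 50mM KPO4; 60 min at 37C with NADPH regeneration. Data normalized against 57uM ketoconazole.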
# [25] = target: Ubiquitin carboxyl-terminal hydrolase 1 (Homo sapiens) (UniProt O94782); assay: Inhibitors of USP1/UAF1: Pilot qHTS (AID 504865);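 also: rhodamine fluorescence freed from ubiquitin-rhodamine substrate followed over time; top concentration of the series differs between compounds; nearly all actives have a fitted effect of over 35% in size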
# Procedure, shortened: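 USP1/UAF1 complex at 1 nM preincubated 15 min at room temperature with compound, then Ub-Rho substrate added at 150 nM final. Fluorescence (480/540 nm) read kinetically in 50 mM HEPES pH 7.8, 0.5 mM EDTA, 1 mM TCEP, 0.1 mg/ml BSA, 0.01% Tween-20.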
# Cytochrome P450 1A2 (Homo sapiens), sequence (P05177 whole entry, looked up): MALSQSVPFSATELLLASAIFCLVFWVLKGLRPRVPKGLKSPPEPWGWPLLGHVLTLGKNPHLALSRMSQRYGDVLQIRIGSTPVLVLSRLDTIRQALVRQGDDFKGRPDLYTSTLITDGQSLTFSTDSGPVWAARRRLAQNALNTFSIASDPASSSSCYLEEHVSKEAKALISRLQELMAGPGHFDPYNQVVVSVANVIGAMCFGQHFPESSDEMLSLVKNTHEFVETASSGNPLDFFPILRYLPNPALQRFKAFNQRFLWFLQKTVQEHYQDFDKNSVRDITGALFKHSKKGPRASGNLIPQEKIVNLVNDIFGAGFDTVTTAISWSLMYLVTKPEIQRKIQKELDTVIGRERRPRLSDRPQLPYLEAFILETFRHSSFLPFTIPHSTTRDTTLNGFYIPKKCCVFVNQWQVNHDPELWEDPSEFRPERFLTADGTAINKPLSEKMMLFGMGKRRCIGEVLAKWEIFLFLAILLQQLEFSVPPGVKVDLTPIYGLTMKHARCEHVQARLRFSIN
# Glucocorticoid receptor (Homo sapiens), sequence (P04150 whole entry, looked up, the tested form may be a part): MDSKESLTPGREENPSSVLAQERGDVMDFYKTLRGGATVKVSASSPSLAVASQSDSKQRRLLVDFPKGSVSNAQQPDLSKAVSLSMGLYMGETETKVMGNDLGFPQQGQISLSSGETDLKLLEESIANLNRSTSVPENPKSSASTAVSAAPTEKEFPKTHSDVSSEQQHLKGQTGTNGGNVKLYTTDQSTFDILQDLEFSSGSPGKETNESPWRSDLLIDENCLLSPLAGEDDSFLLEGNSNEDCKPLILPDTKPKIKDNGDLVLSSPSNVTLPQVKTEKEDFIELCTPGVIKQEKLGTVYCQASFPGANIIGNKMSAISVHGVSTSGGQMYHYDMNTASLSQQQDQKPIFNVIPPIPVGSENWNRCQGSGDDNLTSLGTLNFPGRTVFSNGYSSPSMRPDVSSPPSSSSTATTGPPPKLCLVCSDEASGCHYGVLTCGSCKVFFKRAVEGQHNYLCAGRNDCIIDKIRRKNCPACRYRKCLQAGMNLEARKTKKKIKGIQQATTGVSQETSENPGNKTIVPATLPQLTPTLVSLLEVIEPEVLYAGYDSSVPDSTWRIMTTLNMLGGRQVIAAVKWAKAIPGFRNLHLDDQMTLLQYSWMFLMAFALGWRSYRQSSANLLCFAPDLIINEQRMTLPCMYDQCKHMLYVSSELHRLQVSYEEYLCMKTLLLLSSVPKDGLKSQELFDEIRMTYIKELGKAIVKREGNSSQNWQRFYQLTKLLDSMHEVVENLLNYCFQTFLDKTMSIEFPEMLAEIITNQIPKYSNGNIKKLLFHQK
# DNA dC->dU-editing enzyme APOBEC-3G (Homo sapiens), sequence (Q9HC16 whole entry, looked up): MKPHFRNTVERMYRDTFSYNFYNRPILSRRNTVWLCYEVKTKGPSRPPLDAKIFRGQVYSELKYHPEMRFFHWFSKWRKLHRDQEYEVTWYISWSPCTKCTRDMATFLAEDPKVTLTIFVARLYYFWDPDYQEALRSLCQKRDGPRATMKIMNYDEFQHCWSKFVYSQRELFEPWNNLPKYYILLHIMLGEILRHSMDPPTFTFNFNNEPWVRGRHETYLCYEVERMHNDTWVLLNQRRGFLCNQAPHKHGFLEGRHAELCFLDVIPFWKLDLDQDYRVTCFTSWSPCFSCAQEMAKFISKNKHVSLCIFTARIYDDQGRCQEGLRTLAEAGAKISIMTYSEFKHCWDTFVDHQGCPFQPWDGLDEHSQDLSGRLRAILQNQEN
# 3',5'-cyclic-AMP phosphodiesterase 4B (Homo sapiens), sequence (Q07343 whole entry, looked up): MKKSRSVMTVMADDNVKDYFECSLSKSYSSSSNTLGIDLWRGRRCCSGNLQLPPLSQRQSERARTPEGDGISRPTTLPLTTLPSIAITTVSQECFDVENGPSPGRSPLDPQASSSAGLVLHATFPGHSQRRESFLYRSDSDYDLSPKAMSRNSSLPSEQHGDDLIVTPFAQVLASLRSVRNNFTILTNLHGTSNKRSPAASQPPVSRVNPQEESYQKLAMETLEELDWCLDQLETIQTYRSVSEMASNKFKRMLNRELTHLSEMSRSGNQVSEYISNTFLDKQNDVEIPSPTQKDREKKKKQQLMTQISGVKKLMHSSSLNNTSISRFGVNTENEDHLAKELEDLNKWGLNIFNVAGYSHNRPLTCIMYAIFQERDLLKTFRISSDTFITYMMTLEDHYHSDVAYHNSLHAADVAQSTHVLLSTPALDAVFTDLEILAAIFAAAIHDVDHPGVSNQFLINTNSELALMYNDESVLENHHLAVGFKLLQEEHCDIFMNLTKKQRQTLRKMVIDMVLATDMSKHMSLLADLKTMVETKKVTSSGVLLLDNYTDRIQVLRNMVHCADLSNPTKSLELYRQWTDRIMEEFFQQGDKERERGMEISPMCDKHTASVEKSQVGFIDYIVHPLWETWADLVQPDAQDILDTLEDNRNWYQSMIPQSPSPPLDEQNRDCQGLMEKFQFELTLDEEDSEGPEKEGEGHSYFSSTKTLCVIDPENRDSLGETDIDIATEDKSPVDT
# Cytochrome P450 3A4 (Homo sapiens), sequence (P08684 whole entry, looked up): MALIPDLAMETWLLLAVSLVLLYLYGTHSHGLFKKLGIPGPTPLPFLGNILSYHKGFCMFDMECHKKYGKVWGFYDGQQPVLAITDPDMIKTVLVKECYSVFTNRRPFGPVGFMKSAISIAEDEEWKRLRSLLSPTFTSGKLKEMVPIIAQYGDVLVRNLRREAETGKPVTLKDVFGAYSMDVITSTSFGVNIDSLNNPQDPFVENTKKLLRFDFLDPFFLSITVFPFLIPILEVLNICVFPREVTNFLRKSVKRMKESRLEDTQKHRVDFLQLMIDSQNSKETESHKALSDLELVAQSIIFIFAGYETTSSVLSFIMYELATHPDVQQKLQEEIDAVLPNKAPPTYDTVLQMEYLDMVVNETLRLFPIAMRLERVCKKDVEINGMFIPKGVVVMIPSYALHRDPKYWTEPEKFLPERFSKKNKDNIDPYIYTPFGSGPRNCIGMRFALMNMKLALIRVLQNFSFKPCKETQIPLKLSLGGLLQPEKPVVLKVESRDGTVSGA
# Guanine nucleotide-binding protein G(i) subunit alpha-1 (Homo sapiens), sequence (P63096 whole entry, looked up): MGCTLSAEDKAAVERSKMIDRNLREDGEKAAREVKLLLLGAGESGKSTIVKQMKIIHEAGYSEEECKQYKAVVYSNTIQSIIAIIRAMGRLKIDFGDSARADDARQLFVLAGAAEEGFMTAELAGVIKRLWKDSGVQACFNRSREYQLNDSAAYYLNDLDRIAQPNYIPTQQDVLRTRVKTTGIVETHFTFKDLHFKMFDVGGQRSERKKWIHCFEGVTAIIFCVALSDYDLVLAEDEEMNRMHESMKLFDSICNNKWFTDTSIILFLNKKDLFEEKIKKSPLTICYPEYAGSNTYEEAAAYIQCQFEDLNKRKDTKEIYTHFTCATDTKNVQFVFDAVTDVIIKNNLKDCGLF
# Alpha-galactosidase A (Homo sapiens), sequence (P06280 whole entry, looked up): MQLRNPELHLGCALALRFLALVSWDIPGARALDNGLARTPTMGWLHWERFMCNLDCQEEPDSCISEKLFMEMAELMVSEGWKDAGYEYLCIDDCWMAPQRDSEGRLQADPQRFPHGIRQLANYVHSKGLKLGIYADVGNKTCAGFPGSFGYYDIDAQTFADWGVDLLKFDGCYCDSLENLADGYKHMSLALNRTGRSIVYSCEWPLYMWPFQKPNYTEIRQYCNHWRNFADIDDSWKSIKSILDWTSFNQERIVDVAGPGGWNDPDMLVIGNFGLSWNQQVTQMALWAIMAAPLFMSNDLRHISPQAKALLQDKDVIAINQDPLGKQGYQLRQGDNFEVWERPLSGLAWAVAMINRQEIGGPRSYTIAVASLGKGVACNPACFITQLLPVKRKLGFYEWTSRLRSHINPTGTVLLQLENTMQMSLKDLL
# Cytochrome P450 2C19 (Homo sapiens), sequence (P33261 whole entry, looked up): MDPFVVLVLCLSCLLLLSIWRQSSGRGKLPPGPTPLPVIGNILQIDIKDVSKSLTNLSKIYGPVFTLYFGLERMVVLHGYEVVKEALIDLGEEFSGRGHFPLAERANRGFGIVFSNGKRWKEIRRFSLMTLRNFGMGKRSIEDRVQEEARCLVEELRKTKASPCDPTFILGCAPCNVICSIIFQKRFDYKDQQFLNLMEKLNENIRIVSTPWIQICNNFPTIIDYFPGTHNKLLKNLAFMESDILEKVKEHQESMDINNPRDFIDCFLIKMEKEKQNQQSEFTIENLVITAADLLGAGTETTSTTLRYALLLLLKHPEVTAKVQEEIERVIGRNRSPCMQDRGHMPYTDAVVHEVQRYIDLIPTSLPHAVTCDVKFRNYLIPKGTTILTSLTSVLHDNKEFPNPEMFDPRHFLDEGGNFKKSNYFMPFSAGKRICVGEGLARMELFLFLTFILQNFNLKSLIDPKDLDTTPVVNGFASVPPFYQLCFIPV
# Ubiquitin carboxyl-terminal hydrolase 1 (Homo sapiens), sequence (O94782 whole entry, looked up): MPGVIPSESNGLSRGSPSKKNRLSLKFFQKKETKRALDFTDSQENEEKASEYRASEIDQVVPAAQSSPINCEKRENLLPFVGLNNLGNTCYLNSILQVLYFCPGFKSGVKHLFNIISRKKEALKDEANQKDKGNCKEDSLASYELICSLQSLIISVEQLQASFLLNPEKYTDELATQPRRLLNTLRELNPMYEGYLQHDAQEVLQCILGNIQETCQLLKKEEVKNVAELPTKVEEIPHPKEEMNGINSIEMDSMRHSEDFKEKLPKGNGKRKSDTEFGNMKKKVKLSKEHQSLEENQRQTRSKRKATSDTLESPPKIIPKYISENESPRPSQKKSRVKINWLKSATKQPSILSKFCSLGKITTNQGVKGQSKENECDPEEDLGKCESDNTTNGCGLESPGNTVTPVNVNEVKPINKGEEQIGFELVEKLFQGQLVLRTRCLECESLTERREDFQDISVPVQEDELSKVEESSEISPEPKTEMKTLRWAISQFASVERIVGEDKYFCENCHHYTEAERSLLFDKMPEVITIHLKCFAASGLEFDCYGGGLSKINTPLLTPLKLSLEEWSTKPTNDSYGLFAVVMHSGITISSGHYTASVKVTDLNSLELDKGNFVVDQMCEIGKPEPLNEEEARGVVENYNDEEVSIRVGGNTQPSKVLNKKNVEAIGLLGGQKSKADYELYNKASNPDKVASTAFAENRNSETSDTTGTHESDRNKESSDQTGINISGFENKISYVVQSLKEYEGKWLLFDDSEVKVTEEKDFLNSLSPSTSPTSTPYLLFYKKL
smiles,measurement,setting,value
CC(=O)OCOC(=O)CN(CC(=O)OCOC(C)=O)c1ccccc1OCCOc1ccccc1N(CC(=O)OCOC(C)=O)CC(=O)OCOC(C)=O,Potency,[1],inactive
same,Potency,[2],inactive
Oc1cc2c(cc1O)[C@H](c1ccccc1)CNCC2,"activity change, negative = inhibition",[3],-11.5% (inactive)
same,Potency,[4],inactive
same,"activity change, negative = inhibition",[5],-1.81% (inactive)
same,"activity, negative = inhibition",[6],0.446% (inactive)
same,Potency,[7],> 46 µM (inactive)
same,Potency,[8],> 46 µM (inactive)
same,Potency,[9],inactive
same,outcome,[10],inactive
same,Potency,[11],inactive
same,Potency,[12],inactive
same,outcome,[13],inactive
same,outcome,[14],inactive
same,Potency,[15],inactive
same,outcome,[16],inactive
same,outcome,[17],inactive
same,outcome,[18],inactive
same,"activity change, negative = inhibition",[19]; at 57.5 µM (top of the series),-0.123% (inactive)
same,max response,[19]; measured here: cell count channel max response,4.46%
same,max response,[19]; measured here: lipid channel max response,3.98%
same,Potency,[20],inactive
same,Potency,[1],inactive
same,Potency,[21],inactive
same,Potency,[22],inactive
CCOC(=O)c1c(C)[nH]c2ccc3c(c12)CN1CCc2cc(OC)ccc2[C@@H]1O3,Potency,[4],0.158 µM (active)
same,Potency,[7],> 46 µM (inactive)
same,Potency,[8],> 46 µM (inactive)
same,Potency,[23],inactive
same,Potency,[12],inactive
same,Potency,[24],inactive
same,Potency,[25],inactive
same,Potency,[20],inactive
same,Potency,[1],inactive
same,Potency,[22],inactive
CCCCC/C=C\C/C=C\CCCCCCCCCC(=O)O,"activity change, negative = inhibition",[1],-1.98% [at 6.83 µM] (inactive)
same,"activity change, negative = inhibition",[2],-7.65% [at 3.88 µM] (inactive)
c1ccc(CN(CCN(Cc2ccccn2)Cc2ccccn2)Cc2ccccn2)nc1,Potency,[1],inactive
same,Potency,[2],inactive
N[C@@H](CCS(=O)O)C(=O)O,Potency,[1],inactive
same,Potency,[21],inactive
same,Potency,[22],inactive
same,Potency,[2],inactive
